From PubChem BioAssay (Tox21)
Unmarked numbers belong to inactive results. Results filed as inconclusive are left out. Entries that show only a call come without a potency. Activity calls are given as the source filed them. Unless noted, calls come from the whole dose curve.

Tests used:
[1] = Nuclear factor erythroid 2-related factor 2/antioxidant responsive element (Nrf2/ARE) small molecule agonists: qHTS cell viability counter screen in human keratinocytes (AID 1919968; active = well fitted curve in the direction sought with a large enough effect in the repeat runs; an effect the other way counts as inactive or inconclusive; note: nearly all actives have a fitted effect of over 55% in size)
How it was run: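 KeratinoSens cells (HaCaT keratinocytes stably carrying an ARE-luciferase reporter) were seeded at 1,500 cells/well and rested 5 h at 37 C/5% CO2. They were then exposed to compounds in DMSO for 23 h. Viability was read by CellTiter-Fluor fluorescence after 1 h.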

[2] = Nuclear factor erythroid 2-related factor 2/antioxidant responsive element (Nrf2/ARE) small molecule agonists: luciferase reporter gene qHTS assay in human keratinocytes (AID 1919969); note: nearly all actives have a fitted effect of over 35% in size
[3] = target: Gonadotropin-releasing hormone receptor (Homo sapiens) (UniProt P30968); assay: Human gonadotropin-releasing hormone receptor (GnRHR) small molecule agonists, calcium flux assay in GnRHR-HEK293 cells (AID 1920063); note: nearly all actives have a fitted effect of over 35% in size
How it was run: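 HEK293 cells stably expressing human GnRHR were plated 18 h at 37 °C, loaded with calcium dye 1 h at 37 °C, then given compound in agonist mode; fluorescence (Ex/Em 480/540) read kinetically for 3 min at 1 s intervals.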

[4] = target: KiSS-1 receptor (Homo sapiens) (UniProt Q969F8); assay: Human kisspeptin (KISS1R) small molecule agonists, calcium flux assay in KISS1R-HEK293 cells (AID 1920064; active = well fitted curve in the direction sought with a large enough effect in the repeat runs; an effect the other way counts as inactive or inconclusive)
How it was run: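 HEK293 cells stably expressing human KISS1R were plated 18 h at 37 °C, loaded with calcium dye for 1 h at 37 °C, then given compound by pin tool. Fluorescence (Ex/Em 480/540) was read kinetically for 3 min.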

[5] = G protein-coupled receptor (GPCR) small molecule agonists, calcium flux assay: HEK293 wild type cell line counter screen (AID 1920065)
How it was run: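 Cells were plated and cultured 18 h at 37 C/5% CO2, then loaded with calcium dye for 1 h at 37 C. Compounds in DMSO were pin-transferred in agonist mode, and fluorescence (Ex/Em 480/540) was read kinetically for 3 min at 1 s intervals.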

[6] = p53 small molecule agonists, cell-based qHTS assay with human liver microsomes (AID 1963577);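 note: p53 response element beta-lactamase reporter cells with liver microsomes plus NADPH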
How it was run: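 Metabolically competent format: test substances, human liver microsomes and NADPH (both 0.5 mg/mL final) incubated with p53RE-bla cells 16 h at 37 C. Beta-lactamase reporter signal then quantified by fluorescence.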

[7] = p53 small molecule agonists, cell-based qHTS assay with rat liver microsomes (AID 1963578)
How it was run: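 Each plate received p53RE-bla cells, then compound, then rat liver microsomes and NADPH (both 0.5 mg/mL final). Plates were held 16 h at 37 C, and beta-lactamase activity was detected with LiveBLAzer over 2 h.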

[8] = p53 small molecule agonists, cell-based qHTS assay with human liver microsomes: qHTS cell viability counter screen (AID 1963579); note: nearly all actives have a fitted effect of over 45% in size
How it was run: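 Tox21 library compounds, delivered from DMSO stocks, were tested on p53RE-bla cells together with 0.5 mg/mL human liver microsomes and 0.5 mg/mL NADPH (final) over 16 h at 37 C; CellTiter-Glo luminescence served as the cytotoxicity measure.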

[9] = p53 small molecule agonists, cell-based qHTS assay with rat liver microsomes: qHTS cell viability counter screen (AID 1963580); note: nearly all actives have a fitted effect of over 45% in size
How it was run: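 p53RE-bla HCT-116 cells (4,000/well) rested 5 h at 37 C, then given Tox21 compounds in DMSO with rat liver microsomes (0.5 mg/mL final) plus NADPH (0.5 mg/mL final) for 16 h at 37 C. Viability read by CellTiter-Glo luminescence after 30 min at room temperature.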

[10] = p53 small molecule agonists, cell-based qHTS assay: qHTS cell viability counter screen (AID 1963581); note: nearly all actives have a fitted effect of over 45% in size
How it was run: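 p53RE-bla HCT-116 cells were exposed to compounds for 16 h at 37 C; after the beta-lactamase FRET read in the same wells, CellTiter-Glo was added and luminescence (intracellular ATP) read after 30 min at room temperature.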

[11] = target: 5-hydroxytryptamine receptor 2A (Homo sapiens) (UniProt P28223); assay: 5-hydroxytryptamine receptor 2A (HTR2A) small molecule antagonists, cell-based qHTS assay (AID 1963586); note: nearly all actives have a fitted effect of over 45% in size
How it was run: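 Antagonist-mode intracellular calcium assay: DOI (4 nM) added after 5 min compound pre-incubation at room temperature to dye-loaded HTR2A-CHO cells. Fluorescence followed for 3 min, sampled every second.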

[12] = target: 5-hydroxytryptamine receptor 2A (Homo sapiens) (UniProt P28223); assay: 5-hydroxytryptamine receptor 2A (HTR2A) small molecule agonists, cell-based qHTS assay (AID 1963587); note: nearly all actives have a fitted effect of over 30% in size
How it was run: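 HTR2A-CHO cells, plated 18 h at 37 C/5% CO2, dye-loaded 1 h at 37 C; compounds in DMSO added by pin tool (agonist mode). Intracellular calcium flux read as kinetic fluorescence on FDSS over 2 min at 1 s intervals.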

[13] = target: Muscarinic acetylcholine receptor M1 (Homo sapiens) (UniProt P11229); assay: Cholinergic receptor muscarinic 1 (CHRM1) small molecule antagonists, cell-based qHTS assay (AID 1963588); note: nearly all actives have a fitted effect of over 40% in size; note: potency is the fitted concentration of half-maximal effect
How it was run: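 CHRM1-CHO calcium-flux assay, antagonist mode. Cells were seeded 18 h, dye-loaded 1 h at 37 C and given compound for 5 min at RT, then acetylcholine was added at 50nM. FDSS fluorescence was read 3 min; 15 concentrations, three runs.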

[14] = target: Muscarinic acetylcholine receptor M1 (Homo sapiens) (UniProt P11229); assay: Cholinergic receptor muscarinic 1 (CHRM1) small molecule agonists, cell-based qHTS assay (AID 1963589); note: nearly all actives have a fitted effect of over 35% in size
How it was run: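 CHO cells stably expressing human CHRM1, seeded 18 h at 37 C/5% CO2, dye-loaded 1 h at 37 C, then given compound in agonist mode; intracellular calcium fluorescence read kinetically at 1 s intervals. Fifteen concentrations, three independent runs.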

[15] = cAMP Responsive Elements (CRE) small molecule agonists, cell-based qHTS assay (AID 1963590)
How it was run: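 CRE-bla HEK 293T cells in DMEM with 10% dialyzed FBS, NEAA, pyruvate and 25 mM HEPES were plated 18 h at 37 C/5% CO2, then exposed to compounds in DMSO for 3 h before LiveBLAzer B/G FRET substrate addition.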

[16] = cAMP Responsive Elements (CRE) small molecule antagonists, cell-based qHTS assay (AID 1963591; active = well fitted inhibition curve with a large enough effect in the signal ratio in the repeat runs, not every such curve was filed as active; the % refers to the signal ratio)
How it was run: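 CRE-bla HEK293T cells were plated 18 h at 37 °C/5% CO2, pinned with compound in DMSO, then stimulated with NKH477 at 0.25 uM final for 3 h. LiveBLAzer B/G FRET substrate was added and plates incubated 2 h at room temperature.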

[17] = target: Beta-2 adrenergic receptor (Homo sapiens) (UniProt P07550); assay: Adrenergic beta2 receptor (ADRB2) small molecule antagonists, cell-based qHTS assay (AID 1963592); note: series mostly up to about 92 µM; nearly all actives have a fitted effect of over 50% in size
How it was run: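 Cells (CHO, stable ADRB2 overexpression) incubated 18-20hr at 37C; compounds added from DMSO; agonist mix (1nM isoproterenol, 100uM IBMX, 25uM Ro-20-1724) added; 0.5hr RT; d2-cAMP and anti-cAMP-cryptate added; 1hr RT; 665/615 nm read.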

[18] = target: D(2) dopamine receptor (Homo sapiens) (UniProt P14416); assay: Dopamine D2 receptor (DRD2) small molecule agonists, cell-based qHTS assay (AID 1963594); note: nearly all actives have a fitted effect of over 35% in size
How it was run: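 HEK293 cells stably expressing DRD2 were cultured 24 h at 37 C, then given Ro20-1724 (0.1 mM final) and compounds for 10 min at room temperature. NKH477 (200nM) was then added for 30 min. cAMP was read by HTRF.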

[19] = target: D(2) dopamine receptor (Homo sapiens) (UniProt P14416); assay: Dopamine D2 receptor (DRD2) small molecule antagonists, cell-based qHTS assay (AID 1963595; active = well fitted inhibition curve with a large enough effect in the signal ratio in the repeat runs, with a control signal flat; the % refers to the signal ratio)
How it was run: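 Readout: HTRF cAMP, cAMP-d2 competing with cellular cAMP for anti-cAMP cryptate, read after 1 h. Cells: DRD2-HEK293. Conditions: 0.1 mM Ro20-1724, 12 nM quinpirole, 200 nM NKH477, 30 min RT.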

[20] = target: Beta-2 adrenergic receptor (Homo sapiens) (UniProt P07550); assay: Adrenergic beta2 receptor (ADRB2) small molecule agonists, cell-based qHTS assay (AID 1963593);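 note: CHO cells stably overexpressing human ADRB2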
How it was run: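 CHO cells stably over-expressing ADRB2 were plated overnight at 37C, then dosed with compounds plus a stimulation mix containing 100uM IBMX and 25uM Ro-20-1724 for 0.5hr at room temperature. cAMP was measured by HTRF competition, 1hr.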

Sequence of KiSS-1 receptor (Homo sapiens) (Q969F8 whole entry, looked up): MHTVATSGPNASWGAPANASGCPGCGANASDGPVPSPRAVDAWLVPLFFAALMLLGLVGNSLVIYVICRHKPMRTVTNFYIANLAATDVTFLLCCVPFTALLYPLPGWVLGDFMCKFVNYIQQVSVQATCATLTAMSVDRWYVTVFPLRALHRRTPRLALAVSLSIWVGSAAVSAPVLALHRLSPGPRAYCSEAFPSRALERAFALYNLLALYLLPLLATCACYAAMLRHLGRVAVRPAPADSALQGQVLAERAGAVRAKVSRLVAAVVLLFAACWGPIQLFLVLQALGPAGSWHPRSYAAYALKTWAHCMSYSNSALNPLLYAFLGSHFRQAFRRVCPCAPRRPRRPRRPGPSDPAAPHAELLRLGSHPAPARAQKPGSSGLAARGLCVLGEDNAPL
Sequence of 5-hydroxytryptamine receptor 2A (Homo sapiens) (P28223 whole entry, looked up): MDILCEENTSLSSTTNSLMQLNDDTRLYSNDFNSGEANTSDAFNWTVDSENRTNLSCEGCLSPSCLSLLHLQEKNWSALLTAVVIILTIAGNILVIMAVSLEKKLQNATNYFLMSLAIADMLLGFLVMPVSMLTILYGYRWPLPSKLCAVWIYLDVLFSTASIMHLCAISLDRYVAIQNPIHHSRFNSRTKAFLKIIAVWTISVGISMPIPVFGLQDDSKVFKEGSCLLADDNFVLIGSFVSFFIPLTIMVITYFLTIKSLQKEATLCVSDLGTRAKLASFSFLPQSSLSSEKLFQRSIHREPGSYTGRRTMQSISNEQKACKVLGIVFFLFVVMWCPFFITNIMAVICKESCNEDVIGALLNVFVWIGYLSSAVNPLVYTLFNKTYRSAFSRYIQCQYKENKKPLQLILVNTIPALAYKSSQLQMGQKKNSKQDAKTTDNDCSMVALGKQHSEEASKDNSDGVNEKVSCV
Sequence of Muscarinic acetylcholine receptor M1 (Homo sapiens) (P11229 whole entry, looked up): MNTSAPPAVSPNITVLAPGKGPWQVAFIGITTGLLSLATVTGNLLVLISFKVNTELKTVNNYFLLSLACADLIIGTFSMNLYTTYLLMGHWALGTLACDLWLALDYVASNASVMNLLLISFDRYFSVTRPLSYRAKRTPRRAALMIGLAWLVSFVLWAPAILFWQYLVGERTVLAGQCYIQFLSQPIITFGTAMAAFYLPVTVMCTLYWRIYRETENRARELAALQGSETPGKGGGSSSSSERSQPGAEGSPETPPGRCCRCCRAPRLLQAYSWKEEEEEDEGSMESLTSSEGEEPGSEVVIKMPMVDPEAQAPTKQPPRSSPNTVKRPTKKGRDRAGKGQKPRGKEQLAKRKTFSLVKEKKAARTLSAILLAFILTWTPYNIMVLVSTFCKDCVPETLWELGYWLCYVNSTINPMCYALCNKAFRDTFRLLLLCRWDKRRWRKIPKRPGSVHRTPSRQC
Sequence of D(2) dopamine receptor (Homo sapiens) (P14416 whole entry, looked up): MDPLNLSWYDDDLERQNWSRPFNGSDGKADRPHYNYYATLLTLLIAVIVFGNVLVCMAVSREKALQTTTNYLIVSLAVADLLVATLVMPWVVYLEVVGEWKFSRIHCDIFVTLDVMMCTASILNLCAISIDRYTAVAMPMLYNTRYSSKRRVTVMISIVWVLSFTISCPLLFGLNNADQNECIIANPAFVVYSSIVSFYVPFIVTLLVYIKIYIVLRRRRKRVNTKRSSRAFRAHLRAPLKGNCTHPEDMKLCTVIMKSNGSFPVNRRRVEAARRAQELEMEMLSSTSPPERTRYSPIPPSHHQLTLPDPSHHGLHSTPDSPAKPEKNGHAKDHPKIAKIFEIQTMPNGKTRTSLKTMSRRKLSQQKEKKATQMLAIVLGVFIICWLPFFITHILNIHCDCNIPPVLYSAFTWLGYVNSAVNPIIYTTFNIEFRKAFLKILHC
Sequence of Gonadotropin-releasing hormone receptor (Homo sapiens) (P30968 whole entry, looked up): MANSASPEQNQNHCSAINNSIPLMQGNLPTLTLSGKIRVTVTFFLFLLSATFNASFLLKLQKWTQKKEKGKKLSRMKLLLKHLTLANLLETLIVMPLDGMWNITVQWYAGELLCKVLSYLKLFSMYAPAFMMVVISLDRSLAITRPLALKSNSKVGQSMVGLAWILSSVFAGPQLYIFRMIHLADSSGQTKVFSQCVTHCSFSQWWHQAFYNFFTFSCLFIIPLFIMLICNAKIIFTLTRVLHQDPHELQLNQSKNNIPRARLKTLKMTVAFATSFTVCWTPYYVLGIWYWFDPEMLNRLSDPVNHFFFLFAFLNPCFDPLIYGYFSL
Sequence of Beta-2 adrenergic receptor (Homo sapiens) (P07550 whole entry, looked up): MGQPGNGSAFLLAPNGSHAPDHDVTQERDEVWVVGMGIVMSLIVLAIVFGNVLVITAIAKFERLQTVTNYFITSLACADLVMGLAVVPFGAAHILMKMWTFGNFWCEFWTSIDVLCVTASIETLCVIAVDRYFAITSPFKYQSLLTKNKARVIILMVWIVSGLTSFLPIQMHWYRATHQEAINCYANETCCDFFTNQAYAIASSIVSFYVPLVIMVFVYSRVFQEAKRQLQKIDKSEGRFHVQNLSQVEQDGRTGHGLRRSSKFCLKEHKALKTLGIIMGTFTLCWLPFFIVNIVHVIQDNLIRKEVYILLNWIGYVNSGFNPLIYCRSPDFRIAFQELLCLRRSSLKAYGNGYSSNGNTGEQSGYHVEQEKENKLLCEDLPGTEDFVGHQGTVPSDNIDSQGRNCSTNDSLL

In the case of CCCCCCCCCI, the Potency [1] is reported as “inactive”, the Potency [2] is reported as “inactive” and the Potency [3] is reported as “inactive”. For the same molecule, the outcome [4] was “inactive”, the outcome [5] was “inactive” and the Potency [6] was “inactive”. For the same molecule, the Potency [7] was “inactive”, the Potency [8] was “inactive” and the Potency [9] was “inactive”. For the same molecule, the Potency [10] was “inactive”, the Potency [11] was “inactive” and the Potency [12] was “inactive”. For the same molecule, the Potency [13] was 8.55 µM (active), the Potency [14] was “inactive” and the Potency [15] was “inactive”. For the same molecule, the Potency [16] was “inactive”, the Potency [17] was “inactive” and the Potency [18] was “inactive”. For the same molecule, the Potency [19] was “inactive”.
With CN1C[C@@H]2C[C@H]1CN2c1cc2c(cc1F)c(=O)c(C(=O)O)cn2C1CC1 the activity change, negative = cytotoxicity [1] was -0.599% [at 19 µM], the activity, positive = activation [2] was -6.17% [at 19 µM] and the activity change [3] was -0.0937% [at 11.8 µM, stronger effect = higher value]. It also gave an activation [4] of -1.39% [at 15.8 µM], an activation [5] of 0.573% [at 11.8 µM] and an activation [6] of 9.29% [at 13.5 µM]. The activation [7] was 1.2% [at 13.6 µM], the activity change, negative = cytotoxicity [8] was 13.7% [at 13.5 µM] and the activity change, negative = cytotoxicity [9] was 4.47% [at 13.5 µM]. It also gave an activity change, negative = cytotoxicity [10] of 10.7% [at 13.5 µM], an activity change, negative = inhibition [16] of 13.7% [at 18.9 µM] and an activity change, negative = inhibition [17] of -1.81% [at 19 µM]. The activation [18] was 2.8% [at 19 µM] and the activity change, negative = inhibition [19] was -0.654% [at 18.9 µM].
For COc1cc2c3cc1Oc1cc(ccc1O)C[C@@H]1c4c(cc(OC)c(O)c4Oc4ccc(cc4)C[C@@H]3N(C)CC2)CC[N+]1(C)C, the Potency [1] was “inactive”, the Potency [2] was “inactive” and the Potency [3] was “inactive”. The outcome [4] was “inactive”, the outcome [5] was “inactive” and the Potency [6] was “inactive”. For the same molecule, the Potency [7] was “inactive”, the Potency [8] was “inactive” and the Potency [9] was “inactive”. The Potency [10] was “inactive”, the Potency [16] was “inactive” and the Potency [17] was “inactive”. For the same molecule, the Potency [18] was “inactive” and the Potency [19] was “inactive”.
In the case of OC1OCCOC1O (stereo not given), the Potency [1] is reported as “inactive”, the Potency [2] is reported as “inactive” and the Potency [3] is reported as “inactive”. For the same molecule, the outcome [4] was “inactive”, the outcome [5] was “inactive” and the Potency [6] was “inactive”. The Potency [7] was “inactive”, the Potency [8] was “inactive” and the Potency [9] was “inactive”. For the same molecule, the Potency [10] was “inactive”, the Potency [11] was “inactive” and the Potency [12] was “inactive”. The Potency [13] was “inactive”, the Potency [14] was “inactive” and the Potency [15] was “inactive”. The Potency [16] was “inactive”, the Potency [17] was “inactive” and the Potency [18] was “inactive”. The Potency [19] was “inactive”.
For CC(=O)c1ccc2ccc3ccccc3c2c1, the Potency [1] was “inactive”, the Potency [2] was “inactive” and the Potency [3] was “inactive”. The outcome [4] was “inactive”, the outcome [5] was “inactive” and the Potency [6] was “inactive”. For the same molecule, the Potency [7] was “inactive”, the Potency [8] was “inactive” and the Potency [9] was “inactive”. For the same molecule, the Potency [10] was “inactive”, the Potency [11] was “inactive” and the Potency [12] was “inactive”. The Potency [13] was “inactive”, the Potency [14] was “inactive” and the Potency [16] was “inactive”. The Potency [17] was “inactive” and the Potency [18] was “inactive”.
With CCCOc1ccccc1-c1nc2n[nH]nc2c(=O)[nH]1 the Potency [1] was “inactive”, the Potency [2] was “inactive” and the Potency [3] was “inactive”. The outcome [4] was “inactive”, the outcome [5] was “inactive” and the Potency [6] was “inactive”. For the same molecule, the Potency [7] was “inactive”, the Potency [8] was “inactive” and the Potency [9] was “inactive”. The Potency [10] was “inactive”, the Potency [17] was “inactive” and the Potency [19] was “inactive”.
With CCCCCCCCCCCCCC(=O)OCC the Potency [1] was “inactive”, the Potency [2] was “inactive” and the Potency [3] was “inactive”. The outcome [4] was “inactive”, the outcome [5] was “inactive” and the Potency [6] was “inactive”. The Potency [7] was “inactive”, the Potency [8] was “inactive” and the Potency [9] was “inactive”. The Potency [10] was “inactive”, the Potency [11] was “inactive” and the Potency [12] was “inactive”. The Potency [13] was “inactive”, the Potency [14] was “inactive” and the Potency [15] was “inactive”. For the same molecule, the Potency [16] was “inactive”, the Potency [17] was “inactive” and the Potency [20] was “inactive”. For the same molecule, the Potency [18] was “inactive” and the Potency [19] was “inactive”.
